Screening results as filed in PubChem.
Shown are actives, neighbours in structure and some others; about 19% of the full set was active somewhere.
TDP1 inh – blocks human tyrosyl-DNA phosphodiesterase 1; Q9NUW8; recombinant TDP1, AlphaScreen DNA substrate cleavage; Potency, µM (highest dose often 130 µM), hits mostly inhibitors; 350,000 compounds, 0.28% hits; AID 485290; note: nearly all actives have a fitted effect of over 40% in size
Target sequence (Q9NUW8 whole entry, looked up): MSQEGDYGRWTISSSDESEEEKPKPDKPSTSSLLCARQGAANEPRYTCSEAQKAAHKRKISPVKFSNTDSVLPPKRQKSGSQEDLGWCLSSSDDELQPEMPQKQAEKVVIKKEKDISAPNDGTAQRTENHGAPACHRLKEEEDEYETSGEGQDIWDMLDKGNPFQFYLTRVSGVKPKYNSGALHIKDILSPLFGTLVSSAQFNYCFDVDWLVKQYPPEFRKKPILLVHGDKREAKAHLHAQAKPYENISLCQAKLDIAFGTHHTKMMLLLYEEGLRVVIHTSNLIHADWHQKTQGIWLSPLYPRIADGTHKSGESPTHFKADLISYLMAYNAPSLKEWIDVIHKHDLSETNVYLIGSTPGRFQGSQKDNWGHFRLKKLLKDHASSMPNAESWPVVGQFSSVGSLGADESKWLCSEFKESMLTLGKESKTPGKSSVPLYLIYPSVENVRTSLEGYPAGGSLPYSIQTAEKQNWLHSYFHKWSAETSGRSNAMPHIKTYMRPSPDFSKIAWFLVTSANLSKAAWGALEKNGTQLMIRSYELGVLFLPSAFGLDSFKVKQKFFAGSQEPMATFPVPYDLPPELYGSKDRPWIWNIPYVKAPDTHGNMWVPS
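Recombinant E. coli-expressed Tdp1 (1 nM) preincubated with compound 15 min at RT, then 5'-biotin/3'-phosphotyrosine-FITC DNA substrate (15 nM) added for 5 min. AlphaScreen beads (10 ug/ml) added, 10 min RT; tyrosine-FITC cleavage read as signal loss.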
IL1B secr inh – blocks inflammasome-driven IL-1 beta release; THP-1 LPS/ATP IL-1B secretion, AlphaLISA, 16 h; active compounds read low; activity change, % at 57.5 µM; 360,000 compounds, 4.7% hits; AID 743279; in the data active = activity change below about -50%; inconclusive = mostly about -30% to -49%
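Secreted IL-1B measured by AlphaLISA bead assay after 16 h compound exposure of THP-1 cells; compounds (final up to 57.5 uM) added 1 h before LPS (250 ng/mL) and ATP (1.25 mM) stimulation; lower signal means less secretion.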
DT40 TDP1 no CPT – qHTS for Inhibitors of human tyrosyl-DNA phosphodiesterase 1 (TDP1): qHTS in cells in absence of CPT; DT40 Tdp1-/- hTDP1 cells, no CPT, ATP luminescence, 48 h; Potency, µM (series often up to 46.2 µM), actives largely listed as inhibitors; 420,000 compounds, 15% hits; note: nearly all actives have a fitted effect of over 55% in size
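Luminescent ATP content (CellTiter-Glo) served as the growth readout. Knockout chicken DT40 cells expressing human TDP1 were exposed to compounds without camptothecin for a minimum 48 hr at 37 °C.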
Giardia kill – kills Giardia lamblia. Giardia lamblia trophozoite viability. activity change, % at 7.66 µM, hits read low. 340,000 compounds, 0.15% hits. AID 540267; in the data active = activity change below about -80%; inconclusive = between about -30% and that limit;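 note: parasites exposed to compound for two days anaerobically before the ATP read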
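Viability, read as ATP luminescence: trophozoites at 100 cells/well, compound added, 48 hrs anaerobic at 37 deg C, then 15-30 min room-temperature development before reading.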
ELG1 repair inh – blocks ELG1-dependent DNA repair in HEK293T cells; HEK293T ELG1-luciferase reporter, luminescence, 16 h; DNA damage induced by 5-fluorouridine; Potency, µM (titrated, usually from 46.1 µM), actives largely listed as inhibitors; 330,000 compounds, 2.3% hits; AID 504467; note: nearly all actives have a fitted effect of over 55% in size
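DMSO vehicle served as the neutral condition. Each well held 2,000 cells given 5-fluorouridine plus compound; after 16 hr at 37 °C/5% CO2, ONE-Glo was added and luciferase measured 30 min later.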
TDP1 cell CPT – DT40-hTDP1 cell growth loss with CPT | chicken DT40 Tdp1-/-;hTDP1 cells + 20 nM CPT, ATP luminescence, 48 h | Potency, µM (series often up to 46.2 µM), usual class: inhibitors | 420,000 compounds, 12% hits; note: nearly all actives have a fitted effect of over 55% in size
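Chicken DT40 Tdp1-/- cells complemented with human TDP1, 400 cells/well, exposed to compounds plus 20 nM camptothecin for at least 48 h at 37 C; viability read as ATP content by CellTiter-Glo luminescence.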
Numbers stand for hits; n = inactive; u = inconclusive; x = no result shown. Unless noted, calls come from the whole dose curve; as a rule, active = well fitted curve in the direction sought with a large enough effect; inconclusive = small, poorly fitted or top-dose-only effect, or another doubt; inactive = no such curve, though single readings can be large; an effect the other way counts as inactive or inconclusive.

SMILES	TDP1 inh	IL1B secr inh	DT40 TDP1 no CPT	Giardia kill	ELG1 repair inh	TDP1 cell CPT
Cc1cc(C)cc(N=Cc2ccc([N+](=O)[O-])s2)c1	n	-104	2.6µM	n	u	2.6µM
CC1=C(C(=O)N2CCCCCC2)CC(CC(=O)NC(c2ccccc2)c2ccccc2)C(=O)N1CCC1=CCCCC1 (stereo not given)	x	u	16µM	x	x	21µM
CCc1nc2c(OCc3ccc(OC)cc3)cccn2c1N(C)C(=O)c1ccc(OC)cc1	x	n	u	x	x	u
CCN(CC)S(=O)(=O)c1ccc(N2CCCC2)c(NC(=O)Cc2ccc(OC)cc2)c1	n	n	21µM	n	n	u
COc1ccc(N(C(=O)c2snc(C(N)=O)c2N)C(C(=O)NCc2ccccc2)c2ccc(O)cc2)cc1OC (stereo not given)	n	n	u	n	n	n
Clc1cnc(Nc2cccnc2)c(Cl)c1	n	n	n	n	n	n
COC(=O)c1c(NC(=S)NN2CCN(C)CC2)sc2c1CCC(C)C2 (stereo not given)	n	-69.4	u	n	n	u
CCc1ccccc1NC(=O)CSc1nc2ccccc2nc1Cc1cccc(OC)c1	n	x	u	x	x	u
O=C(Nc1cccc([N+](=O)[O-])c1)c1cccc(C(=O)Nc2cccc([N+](=O)[O-])c2)c1	n	n	7.3µM	n	u	u
COc1cccc(Nc2nc(CN3CCOCC3)nc3sc4c(c23)CCCC4)c1	n	u	20.6µM	n	10.3µM	16.4µM
CCC(Sc1nnc(C)c(=O)[nH]1)C(=O)Nc1cccc2ccccc12 (stereo not given)	n	n	u	n	n	n
CC1=C(C(=O)N2CCOCC2)CC(CC(=O)NC2CC2)C(=O)N1CCC1=CCCCC1 (stereo not given)	x	n	n	x	x	n
C=C[C@]1(C)C[C@@H](OC(=O)CSC(C)(C)CNC(=O)[C@H](N)C(C)C)[C@]2(C)[C@H](C)CC[C@]3(CCC(=O)[C@H]32)[C@@H](C)[C@@H]1O	x	x	0.27µM	x	x	0.24µM
Nc1c(NCCN2CCCCC2)c2ccccc2oc1=O	n	n	16µM	n	n	15µM
COC(=O)C1=C(C)N=c2s/c(=C/c3cccs3)c(=O)n2C1c1cccs1 (stereo not given)	n	n	n	n	n	n
CC(=O)c1cccc(S(=O)(=O)N2CCCC(c3nc4c(nnn4Cc4ccccc4Cl)c(=O)[nH]3)C2)c1 (stereo not given)	n	-70	n	n	u	n
CCCc1c(C(=O)N/N=C/c2c[nH]c3ccccc23)nnn1-c1nonc1N	x	n	u	x	x	u
COc1cccc(CN(CC(=O)NC2CCCC2)C(=O)Cn2nnc(-c3cccs3)n2)c1	n	n	n	n	n	u
COc1ccc(N(C)C2=NS(=O)(=O)c3ccccc32)cc1	n	n	2.6µM	n	u	3.7µM
O=c1[nH]c2cc3c(cc2cc1CN(Cc1nnnn1CC1CCCO1)C1CCCC1)OCO3 (stereo not given)	n	n	13µM	n	14.6µM	u
C[C@@H](CN1C(=O)C(=O)NC[C@@H]1Cc1ccc(O)cc1)NC(=O)Cc1ccccc1	x	n	n	n	n	n
CC(=O)Nc1c2c(nn1-c1ccc(Cl)cc1)CSC2	n	n	n	n	n	n
CCCCN(CC)CCCNC(=O)Nc1sc2nc3n(c(=O)c2c1C)CCC(C)CC3 (stereo not given)	n	x	21µM	x	x	u
COc1ccc(C2CC(c3ccc(C)cc3)=NN2C(=O)c2ccccc2)cc1 (stereo not given)	x	u	14.6µM	n	n	20.6µM
Cc1c(C(C)C)c(=O)n(-c2ccc(S(=O)(=O)N3CCOCC3)cc2)n1C	n	n	n	n	n	n
SMILES	TDP1 inh	IL1B secr inh	DT40 TDP1 no CPT	Giardia kill	ELG1 repair inh	TDP1 cell CPT
O=C(NCCN1CCOCC1)c1cc(-c2ccco2)on1	n	n	15µM	n	u	15µM
CCCc1ccc(OCc2ccc(C(=O)NN)o2)c(OC)c1	x	n	23µM	n	u	n
Cc1nc2ccc(S(=O)(=O)N(CC(=O)Nc3ccc(Cl)cc3)Cc3ccccc3)cc2s1	n	x	15µM	x	x	u
CC(C)Oc1ccc(C(=O)CCN2CCOCC2)cc1	x	n	3.7µM	n	x	3.3µM
CC1=C(C(=O)OCc2ccc(C)cc2)C(c2ccccc2F)CC(=O)N1 (stereo not given)	n	x	u	x	x	u
COc1cc(OC)cc(C2=Cc3ccccc3C(CC(=O)c3ccco3)N2c2ccc(-c3cccnc3)cc2)c1 (stereo not given)	x	n	18µM	x	x	u
O=C1c2ccccc2NC(c2cccc(O)c2)N1O (stereo not given)	x	n	n	n	n	n
O=C(Nc1ccc2nc(SCc3ccccc3)sc2c1)c1ccccc1F	n	x	13µM	x	x	16.4µM
